From the supplement of paper PMC12494721
Structures can show the parent of a compound that is named as a salt. A number with no mark means an inactive call.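 The calls were made as follows: for the amine columns active = adjusted P below 0.05 in both replicates with a change the same way and a mean fold change under 0.8 or over 1.25; inactive = the rest.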

What follows are compounds tested on Klebsiella aerogenes DSM 30053 (assay: fold change of Putrescine concentration vs plate DMSO controls (fold change (ratio)); higher = more amine produced, active = hit call of the paper (significant change in both replicates, either direction)). Conditions: incubation time: 27 h, anaerobic, 37 °C.
Procedure, shortened: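 Amine values are fold changes relative to DMSO-only wells on the same plate. They derive from 27 h, 37 °C anaerobic mGAM cultures of four gut bacterial strains in 80 µL wells, dosed at 20 µM final, or 50 µM final for sweeteners. Extraction of the whole culture, LC–triple-quadrupole MS in dynamic MRM mode, external calibration curves and within-batch drift correction were used, with 2 biological replicates averaged.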

| Compound | fold change of Putrescine concentration |
| --- | --- |
| OC[C@H]1O[C@@H](O[C@H]2[C@H](O)[C@@H](O)[C@H](O)O[C@@H]2CO)[C@H](O)[C@@H](O)[C@H]1O [Lactose] (50 µM) | 1.01 |
| C[C@@]12CC[C@@H]3[C@@](CC[C@H]4[C@@]3(C)CCC[C@@]4(C)C(=O)O)(CC1=O)C2 [Iso-Steviol] (50 µM) | 1.02 |
| CCCCOc1ccc(C(=O)CCN2CCCCC2)cc1 [Dyclonine hydrochloride] (20 µM) | 0.995 |
| CN(C)c1nc(N(C)C)nc(N(C)C)n1 [Altretamine] (20 µM) | 1.04 |
| c1ccc(CNc2ncnc3nc[nH]c23)cc1 [Aminopurine, 6-benzyl] (20 µM) | 1.02 |
| OCCN1CCN(CC/C=C2/c3ccccc3Sc3ccc(C(F)(F)F)cc32)CC1 [Flupentixol dihydrochloride cis-(Z)] (20 µM) | 0.933 |
| Cc1onc(-c2ccccc2)c1C(=O)N[C@@H]1C(=O)N2[C@@H]1SC(C)(C)[C@@H]2C(=O)O [Oxacillin sodium] (20 µM) | 0.992 |
| Cc1ccc(Cl)c(Nc2ccccc2C(=O)O)c1Cl [Meclofenamic acid sodium salt monohydrate] (20 µM) | 0.977 |
| Clc1ccc(C(Cn2ccnc2)OCc2c(Cl)cccc2Cl)c(Cl)c1 (centres undefined) [Isoconazole] (20 µM) | 1.01 |
| NNc1nncc2ccccc12 [Hydralazine hydrochloride] (20 µM) | 1.01 |
| O=C(O)CCC(=O)c1ccc(-c2ccccc2)cc1 [Fenbufen] (20 µM) | 0.989 |
| C[C@]12CCC(=O)C=C1C=C[C@@H]1[C@@H]2CC[C@@]2(C)[C@H]1CC[C@@]21CCC(=O)O1 [Canrenone] (20 µM) | 0.967 |
| CCN(CCO)CCCC(C)Nc1ccnc2cc(Cl)ccc12 (centres undefined) [Hydroxychloroquine sulfate] (20 µM) | 1.04 |
| C[C@@H](O)[C@H]1C(=O)N2C(C(=O)O)=C(S[C@@H]3CN[C@H](C(=O)N(C)C)C3)[C@H](C)[C@H]12 [Meropenem] (20 µM) | 0.605 (active) |
| COc1cc(C(=O)OCCCN2CCCN(CCCOC(=O)c3cc(OC)c(OC)c(OC)c3)CC2)cc(OC)c1OC [Dilazep dihydrochloride] (20 µM) | 0.937 |
| CCOC(=O)n1ccn(C)c1=S [Carbimazole] (20 µM) | 1.03 |
| CCOC(=O)CC(=O)N1CCSC1COc1ccccc1OC (centres undefined) [Moguisteine] (20 µM) | 1.01 |
| CN[C@@H]1[C@@H](O[C@H]2O[C@H](CO)[C@@H](N)[C@H](O)[C@H]2O)OC2C[C@@H](N)[C@@H](O[C@H]3[C@H](O)[C@@H](O)[C@H](N)C[C@@H]3N)OC2[C@@H]1O (some centres undefined) [Apramycin] (20 µM) | 1.05 |
| Cc1c(OCC(F)(F)F)ccnc1C[S+]([O-])c1nc2ccccc2[nH]1 (centres undefined) [Lansoprazole] (20 µM) | 1.01 |
| Cn1c(=O)cc(N2CCC[C@@H](N)C2)n(Cc2ccccc2C#N)c1=O [Alogliptin benzoate] (20 µM) | 1.01 |

| Compound | fold change of Putrescine concentration |
| --- | --- |
| Nc1nc(F)nc2c1ncn2[C@@H]1O[C@H](CO)[C@@H](O)[C@@H]1O [Fludarabine] (20 µM) | 0.965 |
| CCN(Cc1ccncc1)C(=O)C(CO)c1ccccc1 (centres undefined) [Tropicamide] (20 µM) | 0.967 |
| CNC1(C)C2CCC(C2)C1(C)C (centres undefined) [Mecamylamine hydrochloride] (20 µM) | 0.994 |
| CC1=NN(c2ccccc2)C(=O)C1 [Edaravone] (20 µM) | 1.02 |
| Nc1ccn([C@@H]2O[C@H](CO)[C@@H](O)C2(F)F)c(=O)n1 [Gemcitabine] (20 µM) | 1.01 |
| CCCC(CCC)C(=O)O[C@H]1C[C@H]2CC[C@@H](C1)[N+]2(C)C [Anisotropine Methylbromide] (20 µM) | 0.962 |
| COc1c(N2CCNC(C)C2)c(F)cc2c(=O)c(C(=O)O)cn(C3CC3)c12 (centres undefined) [Gatifloxacin] (20 µM) | 1.02 |
| OC(CNCC(O)C1CCc2cc(F)ccc2O1)C1CCc2cc(F)ccc2O1 (centres undefined) [Nebivolol hydrochloride] (20 µM) | 1.01 |
| COc1ccccc1O [Guaiacol] (20 µM) | 0.999 |
| COc1ccc(CC2c3cc(OC)c(OC)cc3CC[N+]2(C)CCC(=O)OCCCCCOC(=O)CC[N+]2(C)CCc3cc(OC)c(OC)cc3C2Cc2ccc(OC)c(OC)c2)cc1OC (centres undefined) [Atracurium besylate] (20 µM) | 0.953 |
| O=C(O)Cc1cc(I)c(Oc2ccc(O)c(I)c2)c(I)c1 [Tiratricol] (20 µM) | 1.01 |
| COc1cc(/C=C/C(=O)N2CCN(CC(=O)N3CCCC3)CC2)cc(OC)c1OC [Cinepazide maleate] (20 µM) | 0.911 |
| C[C@H](CCC(=O)O)[C@H]1CC[C@H]2[C@@H]3C(=O)C[C@@H]4CC(=O)CC[C@]4(C)[C@H]3CC(=O)[C@]12C [Dehydrocholic acid] (20 µM) | 1.01 |
| CN1CCOC(c2ccccc2)c2ccccc2C1 (centres undefined) [Nefopam hydrochloride] (20 µM) | 0.94 |
| CCOc1ccc(NC(N)=O)cc1 [(4-Ethoxyphenyl)urea] (50 µM) | 0.986 |
| CCCCOc1ccc(CC(=O)NO)cc1 [Bufexamac] (20 µM) | 0.959 |
| CCOc1ccc2ccccc2c1C(=O)N[C@@H]1C(=O)N2[C@@H]1SC(C)(C)[C@@H]2C(=O)O [Nafcillin sodium salt monohydrate] (20 µM) | 1.06 |
| c1ccc2cc3c(ccc4ccccc43)cc2c1 [Benz[a]anthracene] (20 µM) | 0.901 |
| CC(C)NC[C@H](O)COc1cccc2ccccc12 [(S)-(-)-Propranolol hydrochloride] (20 µM) | 0.993 |
